Potency data for 67 molecules are collected here from PubChem BioAssay AID743286 (National Center for Advancing Translational Sciences (NCATS), 2014).

The whole screen tested about 1,100 compounds, of which about 340 (31%) were called active. Not shown: some 40% with an inconclusive outcome. The call rests on the fitted dose curve; in most records, active means well fitted inhibition curve with a large enough effect; inconclusive means small, poorly fitted or top-dose-only effect; inactive means flat fitted curve, though single readings scatter. These entries were drawn from the full list. Entries that show only a call come without a potency.
Potency means the concentration at half of the fitted maximal effect.

Sequence of Phosphatidylinositol 5-phosphate 4-kinase type-2 alpha (Homo sapiens) (P48426 whole entry, looked up): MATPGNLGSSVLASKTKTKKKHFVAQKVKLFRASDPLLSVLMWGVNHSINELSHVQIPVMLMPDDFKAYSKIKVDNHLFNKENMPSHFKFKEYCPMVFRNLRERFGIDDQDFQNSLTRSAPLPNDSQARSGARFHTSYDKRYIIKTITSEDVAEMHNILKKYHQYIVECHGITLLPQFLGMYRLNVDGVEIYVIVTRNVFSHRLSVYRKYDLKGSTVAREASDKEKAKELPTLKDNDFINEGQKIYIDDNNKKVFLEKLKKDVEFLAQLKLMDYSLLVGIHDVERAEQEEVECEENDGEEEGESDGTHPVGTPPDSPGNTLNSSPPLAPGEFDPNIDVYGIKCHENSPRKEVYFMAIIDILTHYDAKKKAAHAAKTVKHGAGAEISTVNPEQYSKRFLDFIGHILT

This assay addresses Phosphatidylinositol 5-phosphate 4-kinase type-2 alpha (Homo sapiens) (UniProt P48426). Briefly: qHTS for Inhibitors of PI5P4K: Confirmation in Primary Assay. Further: nearly all actives have a fitted effect of over 65% in size. The conditions noted are these: PI5P4Kalpha enzyme, ADP-Glo luminescence, 60 min; series mostly up to 76.9 µM. The method in brief:
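ADP-Glo luminescence end-point quantified ADP produced by PI5P4Kα after 60 min at room temperature with 5 microM ATP. Buffer: HEPES pH 7.4, EGTA, 0.1% CHAPS, 5% DMSO final; compounds added before ATP.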
Turning to `COCc1cc(N2CCCCC2)nc(-c2ccccc2)n1`, the Potency entry was “inactive”.
Regarding `O=c1cc(-c2ccccc2)[nH]n1-c1nc2ccccc2[nH]1`, the Potency was 15.8 µM (active).
Consider `CCN(CC)C(=O)c1[nH]cnc1C(=O)Nc1ccc(OC)cc1`, for which the Potency result was “inactive”.
With `CC(=O)N1c2ccc(S(=O)(=O)NCCC(=O)N(C)C3CCCCC3)cc2CC1C` (configuration not stated), the Potency entry is “inactive”.
To `CCN(CC(=O)Nc1ccc(OC)cc1)C(=O)c1ccc([N+](=O)[O-])cc1` belongs “inactive”.
With `CCc1nnc(NC(=O)c2cc(-c3ccc(C)o3)nc3ccccc23)s1`, the Potency result is “inactive”.
As to `Cc1cccc(Nc2nc(NCc3ccco3)c3ccccc3n2)c1`, the Potency is 35.5 µM (active).
Turning to `COc1ccc(-c2cc(C(F)F)n3ncc(C(=O)n4ccnc4C)c3n2)cc1`, the Potency entry was “inactive”.
On to `NS(=O)(=O)c1ccc(NC(=O)c2ccc(S(=O)(=O)N3CCc4ccccc43)cc2)cc1`, for which the Potency is 14.1 µM (active).
For `COc1ccccc1N(CC(=O)NCc1ccco1)S(=O)(=O)c1ccc(C)cc1`, the Potency is 15.8 µM (active).
As for `O=C(c1ccco1)N1CCN(C(=O)c2ccc(-c3ccc([N+](=O)[O-])cc3)o2)CC1`, the Potency result is “inactive”.
In the case of `CC(Oc1ccc(F)cc1)C(=O)N1CCN(c2ncccn2)CC1` (configuration not stated) it was “inactive”; in that of `CN(CC(=O)Nc1cccc(F)c1)C(=O)c1cccc(-n2cccc2)c1`, 10 µM (active).
Turning to `CCCCC1Cc2[nH][nH]c(=O)c2C(c2ccc(F)cc2)O1` (configuration not stated), the Potency entry was “inactive”.
As for `COC(=O)c1c(NC(C)=O)sc(C(=O)Nc2ccccc2)c1C`, the Potency result was “inactive”.
To `Cc1cc(C)c2nc(-c3ccccn3)cc(C(=O)Nc3ccc(S(=O)(=O)Nc4onc(C)c4C)cc3)c2c1` belongs 8.91 µM (active); to `CN1CCN(C(c2ccc(Br)cc2)c2cc(Cl)c3cccnc3c2O)CC1` (configuration not stated), 15.8 µM (active).
With `Cc1ccc(-c2cc3c(n2-c2ccc(C(=O)O)cc2)CCCC3=O)cc1`, the Potency is 15.8 µM (active).
In the case of `COc1ccc(N2CSC3=C(C#N)C(c4ccc(OC)c(OC)c4)CC(=O)N3C2)c(OC)c1` (configuration not stated), the Potency was 12.6 µM (active).
`CCCNC(=O)CSc1nnc(-c2ccco2)n1C`: the Potency entry was “inactive”.
Turning to `CSc1ncccc1C(=O)Nc1ccc(OC(F)(F)F)cc1`, the Potency result is “inactive”.
As to `Cc1ccc(CNC(=O)CSc2ncccn2)cc1`, the Potency entry is “inactive”.
As to `CN(Cc1cn(-c2ccccc2)nc1-c1cc2ccccc2o1)C(=O)CCC(=O)O`, the Potency result was “inactive”.
On to `COC(=O)C1CCN(C(=O)c2cc(-c3ccco3)nc3ccccc23)CC1`, for which the Potency was 3.98 µM (active).
Regarding `O=C(O)CCC(=O)N1CCC(n2nnc3cc(C(F)(F)F)ccc32)CC1`, the Potency entry is “inactive”.
In the case of `Cc1cccc2cc(CN(Cc3cccnc3)C(=S)NCCCN(C)C)c(=O)[nH]c12`, the Potency entry was “inactive”.
For `Cc1ccc(CNC(=O)CCS(=O)(=O)c2ccc(Cl)cc2)cc1`, the Potency entry was “inactive”.
For the molecule `Cc1cc(NC(=O)CSc2sc3c(O)cc(=O)[nH]c3c2C#N)ccc1Br`, the Potency is 8.91 µM (active).
As for `O=C(Nc1nccs1)c1cc(-c2ccco2)nc2ccccc12`, the Potency was 3.98 µM (active).
Turning to `Cc1cc(NC(=O)Nc2ccccc2[N+](=O)[O-])no1`, the Potency result is “inactive”.
In the case of `COc1cc(C(=O)Nc2scc(-c3ccc(Br)cc3)c2C(=O)O)cc(OC)c1OC` it was 5.62 µM (active); in that of `Cc1ccc(N(C(=O)CNC(=O)c2ccco2)C(C(=O)NC2CCCC2)c2cccnc2)c(C)c1` (configuration not stated), “inactive”.
For `Cc1sc2ncnc(NC(C)C(=O)O)c2c1C` (configuration not stated), the Potency was 3.98 µM (active).
Take `CC(C)OC(=O)c1c(NS(=O)(=O)c2ccccc2)sc2c1CCCC2`: the Potency result is “inactive”.
For `COc1ccccc1Cc1c(-c2ccco2)nc2cc(C)c(Br)c(C)n12`, the Potency result is “inactive”.
Consider `O=C(NCCc1ccccc1)C(c1cccs1)N(C(=O)c1csnn1)C1CC1` (configuration not stated), for which the Potency result is “inactive”.
To `Cc1ccc(-c2cc(C(=O)NCc3ccco3)c3ccccc3n2)o1` belongs 14.1 µM (active); to `CCOC(=O)C1(C)CCCN(C(=O)c2ccccc2C(F)(F)F)C1` (configuration not stated), “inactive”.
In the case of `CC(=O)N1CCN(S(=O)(=O)c2cccc(C(=O)Nc3ccc(F)c(F)c3)c2)CC1`, the Potency result is “inactive”.
On to `CCC(C)n1c(SCC(=O)Nc2ccc3[nH]c(=O)[nH]c3c2)nc2ccccc2c1=O` (configuration not stated), for which the Potency result was “inactive”.
With `O=C1NC(c2cccs2)Nc2ccccc21` (configuration not stated), the Potency entry is “inactive”.
In the case of `COc1ccc(C(=O)c2sc(Nc3ccccc3F)nc2N)cc1`, the Potency is 5.62 µM (active).
To `C#CCN1C(=O)S/C(=C\c2ccc(-c3ccc(C(=O)O)cc3C)o2)C1=O` belongs 12.6 µM (active).
For the molecule `O=C(COc1ccc([N+](=O)[O-])cc1)Nc1cccnc1`, the Potency entry is “inactive”.
`O=C(c1ccc2nc(-c3ccco3)c(-c3ccco3)nc2c1)N1CCN(c2ncccn2)CC1`: the Potency was 12.6 µM (active).
As for `CCOC(=O)CSc1nc2ccc(NC(=O)CSc3nnnn3Cc3ccccc3)cc2s1`, the Potency result was “inactive”.
For `CN(C)C(=O)c1ccc(NC(=O)COC(=O)C2=COCCO2)cc1`, the Potency entry is “inactive”.
As for `Cc1ccc(S(=O)(=O)N(C(=O)c2ccco2)c2cc3sc(=O)oc3c3ccccc23)cc1`, the Potency entry is “inactive”.
On to `CCOC(=O)C1=C(CC)Nc2ccccc2N=C1NC(=O)c1ccc(S(=O)(=O)N(C)C)cc1`, for which the Potency entry was “inactive”.
With `COc1ccc(-c2csc(NC(=O)c3ccccc3F)c2C(=O)O)cc1`, the Potency entry was “inactive”.
Regarding `CCOC(=O)C1CCCN(C(=O)c2cc(-c3ccco3)nc3ccccc23)C1` (configuration not stated), the Potency is 3.16 µM (active).
In the case of `COc1cc(Cn2c3ccc(NC(=O)CCc4ccccc4)cc3c(=O)n2C)ccc1F`, the Potency entry is “inactive”.
For the molecule `COc1ccc(Cl)cc1S(=O)(=O)NCCCn1ccnc1`, the Potency result was “inactive”.
Regarding `Cc1cc(O)ccc1Nc1cc(-c2cccc(N(C)C)c2)ncn1`, the Potency is 12.6 µM (active).
Regarding `CN1CCN(C(c2ccccc2)c2ccc(Cl)cc2)CC1` (configuration not stated), the Potency entry was “inactive”.
Regarding `COc1ccc(S(=O)(=O)N(C(=O)c2ccco2)c2cc3sc(=O)oc3c3ccccc23)cc1`, the Potency entry is “inactive”.
Regarding `O=C(COC(=O)C1CCCCC1)Nc1ccccc1OC(F)F`, the Potency result was “inactive”.
As to `O=C(COc1cccc2ccccc12)Nc1ccc(Cl)cc1C(=O)O`, the Potency was 25.1 µM (active).
Consider `CCc1c(C)sc(NC(=O)c2ccoc2C)c1C(N)=O`, for which the Potency is 12.6 µM (active).
For the molecule `O=C(c1ccc(Br)cc1)c1cc2ccc(O)cc2oc1=O`, the Potency was 11.2 µM (active).
`CCOc1ccc(S(=O)(=O)N(C(=O)c2ccco2)c2cc3sc(=O)oc3c3ccccc23)cc1`: the Potency result was “inactive”.
With `O=C(CCS(=O)(=O)c1ccc(Br)cc1)NCc1ccc(F)cc1`, the Potency entry was “inactive”.
Consider `O=C1NN=C2CCCCCC12` (configuration not stated), for which the Potency entry is “inactive”.
With `Nc1cc(-c2ccncc2)c[nH]c1=O`, the Potency entry is “inactive”.
To `O=C(Nc1ccc(Cl)cc1)Nc1ccccc1CC[N+](=O)[O-]` belongs “inactive”; to `Cc1cccc(N=c2oc3cc(O)ccc3cc2C(N)=O)c1`, 14.1 µM (active).
To `Cc1ccc(C)c(C2=NNC(=NCc3ccccc3)SC2)c1` belongs “inactive”.
